For one assay, the target named is Albumin (Bos taurus) (UniProt P02769). Nature of the assay: compounds binding labelled BSA control protein – biochemical, small-molecule microarray, Alexa647 label, 635/667 nm fluorescence, artefact control for SMM control protein annotation, profiling panel (AID 1118).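 Also: score merges 667 nm emission intensity and signal-to-noise per printed compound spot.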 The conditions noted are these: BSA-A647 binding, fluorescence 635 nm, higher = more signal.
Assay [1] is described as follows: probe aXIP binding to arrayed compounds – biochemical, NeuroSMM set, 635/667 nm fluorescence, primary screen (AID 1119).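 Also: probe is the protein aXip251-270 applied at 1 µg/mL to compound-printed slides; binding of probe to printed compounds measured as 667 nm fluorescence plus signal to noise.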 The conditions noted are these: small-molecule microarray, higher = more signal, called active from +8 up or from −8 down.
Assay [2] in a line: probe aNOTCH3 binding on compound microarray – biochemical, small-molecule microarray, 635/667 nm fluorescence, primary screen (AID 1120).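 Also: probe is a biotin-tagged antibody raised against NOTCH3 rather than NOTCH3 protein; score merges spot fluorescence near 667 nm with spot signal to noise.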 The following applies: higher = more signal.
Assay [3] in a line: probe aNOTCH2 binding on compound microarray – biochemical, small-molecule microarray, 635/667 nm fluorescence, primary screen (AID 1121).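 Also: score merges feature fluorescence read at 667 nm with its signal to noise.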 The conditions noted are these: higher = more signal.
The target of assay [4] is Carbonic anhydrase 2 (Homo sapiens) (UniProt P00918). The assay is described as follows: compounds binding carbonic anhydrase 2 – biochemical, small-molecule microarray, Alexa647-labelled CAII, profiling panel (AID 1122). The following applies: CAII-A647 binding fluorescence, higher = more signal.
The nature of assay [5]: COS7 lysate on small-molecule microarray, probe aHis, 635 nm (AID 1123).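 Also: z-score combines 667nm fluorescence intensity with signal-to-noise per printed compound spot.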 The conditions noted are these: COS7 cell lysate, fluorescence, higher = more signal.
Assay [6] can be described thus: probe aLAP1 signal on lysate-treated microarray – cell lysate, small-molecule microarray, COS7 lysate, primary screen (AID 1124).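 Also: lysate comes from COS7 cells expressing LAP1 and is applied at 0.3 µg/mL; score merges spot fluorescence near 667 nm with signal-to-noise over triplicate slides.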 The conditions noted are these: probe aLAP1, fluorescence, higher = more signal.
Another assay has as its system Sam68 (KHDRBS1). The assay is described as follows: compounds binding KHDRBS1 protein – biochemical, small-molecule microarray, 635 nm fluorescence, primary screen (AID 1125).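 Also: score merges 667 nm channel intensity with signal to noise over triplicate slides.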 The following applies: higher = more signal.
Assay [7] deals with Chordin-like protein 2 (CHRDL2). Nature of the assay: compounds binding chordin-like 2 – biochemical, small-molecule microarray, 635 nm fluorescence, primary screen (AID 1126).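 Also: printed compound slides probed with Chrdl2 protein at 4 µg/mL for 1 h at 4 C; score merges 667 nm emission intensity with signal to noise over three replicate slides.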 The following applies: fluorescence 635 nm, higher = more signal.
The target of assay [8] is Concanavalin-A (Canavalia ensiformis) (UniProt P02866). The assay is described as follows: compounds binding concanavalin A lectin – biochemical, small-molecule microarray, Alexa647 label, 635 nm, artefact control for SMM control protein annotation, primary screen (AID 1127).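 Also: z combines 667 nm emission intensity with signal-to-noise across three replicate slides.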 The following applies: ConA-A647 binding fluorescence, higher = more signal.

The source made the active and inactive calls.

Concanavalin-A (Canavalia ensiformis), sequence (P02866 whole entry, looked up): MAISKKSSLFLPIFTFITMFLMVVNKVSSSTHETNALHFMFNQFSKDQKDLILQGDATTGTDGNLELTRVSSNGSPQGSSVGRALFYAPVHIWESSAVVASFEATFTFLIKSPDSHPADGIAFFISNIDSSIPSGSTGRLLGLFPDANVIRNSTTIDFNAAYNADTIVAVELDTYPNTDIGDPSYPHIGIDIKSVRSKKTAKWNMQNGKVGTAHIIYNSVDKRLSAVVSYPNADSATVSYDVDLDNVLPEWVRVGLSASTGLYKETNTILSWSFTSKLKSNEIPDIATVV
Albumin (Bos taurus), sequence (P02769 whole entry, looked up): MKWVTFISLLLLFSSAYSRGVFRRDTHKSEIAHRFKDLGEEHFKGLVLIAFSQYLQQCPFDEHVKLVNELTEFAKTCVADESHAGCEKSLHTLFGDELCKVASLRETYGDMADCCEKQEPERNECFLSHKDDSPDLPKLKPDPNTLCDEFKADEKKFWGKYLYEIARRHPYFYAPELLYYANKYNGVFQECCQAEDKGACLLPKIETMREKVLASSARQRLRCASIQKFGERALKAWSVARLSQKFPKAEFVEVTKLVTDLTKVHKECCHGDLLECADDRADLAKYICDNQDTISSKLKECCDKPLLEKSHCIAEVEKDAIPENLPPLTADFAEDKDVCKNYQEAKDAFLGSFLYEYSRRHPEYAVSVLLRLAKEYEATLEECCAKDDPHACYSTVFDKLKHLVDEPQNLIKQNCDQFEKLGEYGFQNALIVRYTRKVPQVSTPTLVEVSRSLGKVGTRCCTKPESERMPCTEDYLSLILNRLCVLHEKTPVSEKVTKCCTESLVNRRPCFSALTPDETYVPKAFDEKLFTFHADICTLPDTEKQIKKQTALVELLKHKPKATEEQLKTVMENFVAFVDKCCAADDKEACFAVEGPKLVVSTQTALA

As for `Cc1ccc(S(=O)(=O)N[C@@H]2COC(=O)[C@@H](C)COC(=O)CC=C[C@H]2C)cc1`, the composite z-score with Albumin (Bos taurus) was -0.0824; in assay [2], 0.135; in assay [3], -0.162; in assay [4], -0.006; in assay [5], -0.0704; in assay [6] it was -0.0424. The values for the composite z-score (in the assay with Sam68 (KHDRBS1); in assay [7]; in assay [8]) were -0.181, 0.379 and 0.457, respectively. Besides, the composite Z-score in assay [1] is -0.145 (inactive).
Consider `C[C@@H](c1ccccc1)N1C(=O)[C@H]2[C@H]3[C@H](O)[C@H](O)CC(=NOCc4ccccc4)[C@H]3CC[C@H]2C1=O`, for which the composite z-score with Albumin (Bos taurus) was 0.437; in assay [2], -0.0288; in assay [3], -0.147; in [4] it was 0.388; in assay [5], 0.797; in assay [6] it was 0.771. The composite z-score in the assay on Sam68 (KHDRBS1) amounted to 1.17; in assay [7], 0.365; in assay [8] it was 0.951. The composite Z-score in assay [1] was -0.325 (inactive).
In the case of `CC(C)(C)N1C(=O)[C@H]2[C@H]3[C@H](O)[C@H](O)CC(=O)[C@H]3CC[C@H]2C1=O`, the composite z-score in the assay with Albumin (Bos taurus) was 0.472; in assay [2], -0.0581; in [3], -0.155; in assay [4], 0.0658; in assay [5], 0.165; in [6], 0.206. Further, the results for the composite z-score (with Sam68 (KHDRBS1); in assay [7]; in assay [8]) were 0.892, 0.357 and 0.673, respectively. The composite Z-score in assay [1] is 0.403 (inactive).
Turning to `O=C1CCCC=C1C(O)CCOC(c1ccccc1)(c1ccccc1)c1ccccc1` (stereo not given), the composite z-score in the assay with Albumin (Bos taurus) is 0.404; in assay [2], -0.158; in assay [3], -0.169; in assay [4], -0.252; in [5], -0.447; in assay [6] it was -0.146. The composite z-score in the assay with Sam68 (KHDRBS1) is -1.52; in assay [7] it was -0.0466; in assay [8], -0.542. In assay [1], the composite Z-score is 0.142 (inactive).
With `CCOC(=O)C1=NO[C@@]2(C=C(Br)C3(OCCCO3)[C@H]3O[C@H]32)C1`, the composite z-score in the assay with Albumin (Bos taurus) is -1.04; in assay [2], 0.0962; in assay [3] it was -0.14; in assay [4], 0.486; in assay [5], 0.336; in [6] it was -0.145. Also, the composite z-score with Sam68 (KHDRBS1) was -0.268; in assay [7] it was 1.52; in [8], 0.313. In addition, the composite Z-score in assay [1] is 0.44 (inactive).
In the case of `CO[C@H]1COC(=O)[C@@H](Cc2ccccc2)NC(=O)[C@@H](C)COC(=O)CCC[C@@H]1C`, the composite z-score is 0.516 with Albumin (Bos taurus); 0.0257 in assay [2]; -0.132 in [3]; -0.248 in [4]; 0.0267 in assay [5]; -0.0452 in assay [6]. Also, the results for the composite z-score (in the assay on Sam68 (KHDRBS1); in assay [7]; in [8]) were 0.179, 0.295 and -0.171, respectively. In addition, the composite Z-score in assay [1] was -0.112 (inactive).
Turning to `C[C@H]1CC[C@H]2C(=O)O[C@H](COc3ccc(C(C)(C)C)cc3)CN2[C@@H]1c1ccc(Br)cc1`, the composite z-score with Albumin (Bos taurus) is 0.513; in assay [2] it was -0.0435; in assay [3], -0.123; in [4], -0.232; in [5], 0.263; in [6] it was 0.253. Besides, the composite z-score is 0.421 with Sam68 (KHDRBS1), -0.0816 in assay [7] and 1.09 in assay [8]. In addition, in assay [1], the composite Z-score was 1.48 (inactive).
Take `CO[C@H]1COC(=O)CC=C[C@H](C)[C@@H](OC)COC(=O)[C@@H](C)NC(=O)CC=C[C@@H]1C`: the composite z-score was -0.614 in the assay with Albumin (Bos taurus); -0.173 in assay [2]; -0.169 in assay [3]; -0.581 in assay [4]; -0.629 in assay [5]; 0.304 in assay [6]. In addition, the values for the composite z-score (in the assay on Sam68 (KHDRBS1); in [7]; in assay [8]) were -0.0974, 1.47 and -0.897, respectively. Moreover, in assay [1], the composite Z-score is 0.611 (inactive).
With `C[C@@H]1C=CCC(=O)OC[C@H]2O[C@@H](C=C[C@@H]2O)[C@H](C)C=CCC(=O)OC1`, the composite z-score with Albumin (Bos taurus) was -0.861; in [2], 0.0903; in assay [3], -0.0903; in [4] it was -0.5; in assay [5] it was -1.26; in assay [6], -0.307. For the same molecule, the figures for the composite z-score (in the assay with Sam68 (KHDRBS1); in assay [7]; in assay [8]) were -0.419, 1.6 and -1.65, respectively. Further, the composite Z-score in assay [1] was 4.07 (inactive).
For the molecule `CC(C)=NOC[C@@H](C)[C@H](OCc1ccccc1)C(C)C`, the composite z-score with Albumin (Bos taurus) is -0.0998; in [2], -0.165; in [3], -0.206; in [4], -0.389; in assay [5], -0.616; in assay [6], -0.228. For the same molecule, the composite z-score with Sam68 (KHDRBS1) was -1.61; in [7], 0.0109; in [8], -0.0651. Moreover, the composite Z-score in assay [1] was 0.317 (inactive).
Take `CO[C@@H]1COC(=O)CC=C[C@@H](C)[C@H](OC)COC(=O)[C@@H](C)COC(=O)CC=C[C@H]1C`: the composite z-score in the assay with Albumin (Bos taurus) was -0.797; in assay [2] it was -0.055; in assay [3], -0.124; in assay [4], -0.679; in assay [5] it was -0.824; in [6], -0.0936. Besides, the composite z-score with Sam68 (KHDRBS1) was -0.983; in assay [7], 1.47; in [8] it was -0.423. Further, in assay [1], the composite Z-score was 0.0068 (inactive).
On to `CO[C@@H]1C=CCC(=O)N[C@@H](C)C(=O)OC[C@@H](OC)[C@H](C)CCCC(=O)OC[C@H]1C`, for which the composite z-score with Albumin (Bos taurus) was -0.555; in [2] it was 0.0854; in assay [3] it was -0.208; in assay [4], -1.01; in assay [5] it was -1.96; in [6] it was 0.173. The composite z-score was -0.248 in the assay with Sam68 (KHDRBS1), 1.53 in [7] and -0.997 in assay [8]. For the same molecule, the composite Z-score in [1] was -0.31 (inactive).
On to `COc1ccc(O[C@H]2C=C[C@@H](c3ccccc3)O[C@@H]2CON=C(C)CCN2CCc3nc(-c4ccccc4)c(-c4ccccc4)cc3C2)cc1`, for which the composite z-score was 0.628 with Albumin (Bos taurus); -0.085 in [2]; -0.18 in assay [3]; -0.117 in assay [4]; -0.0458 in assay [5]; -0.251 in assay [6]. In addition, the composite z-score with Sam68 (KHDRBS1) was -0.83; in assay [7] it was -0.163; in [8], 0.799. Also, the composite Z-score in [1] was -0.508 (inactive).
